A selection: hits, their analogues and other compounds. The true share with any hit is near 19%.
Pf growth 96h: inhibits malaria parasite growth, 96 h; Potency, µM (highest dose often 28.7 µM), usual class: inhibitors; P. falciparum luciferase reporter growth, 96 h; 320,000 tested, 6.9% active; AID 504834
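Luminescence readout: decreased luciferase signal marks inhibited growth of reporter-expressing P. falciparum in infected red cells (2% hematocrit, 0.05% parasitemia final), exposed to compound two generations (96 h, 37 C, 5% CO2).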
Cycloheximide cs: counter-screen for Shiga toxin inhibitors: cycloheximide protein synthesis inhibition | cell reporter, cycloheximide protein synthesis inhibition counterscreen | max response, % | 300,000 tested, 12% active; in the data active = max response mostly above about 13%, no sharp cut-off; inactive = mostly below about 14%; note: read at 38.3 µM for the half of the compounds with a filed dose
Pf growth 48h: P. falciparum growth inhibition at 48 hours (one generation) | P. falciparum luciferase growth in erythrocytes, 48 h | Potency, µM (highest dose often 28.7 µM), actives largely listed as inhibitors | 310,000 tested, 5.9% active | AID 504832
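Firefly luciferase activity from engineered P. falciparum reports growth; inhibitors lower the luminescent signal. Cultures contained 2% hematocrit erythrocytes at 0.1% final parasitemia.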
Shiga inhibitor: inhibitors of Shiga toxin in Vero cells; Vero cells, Shiga toxin protein synthesis inhibition reporter; inhibition, % at 38.7 µM; 290,000 tested, 9.2% active; in the data active = inhibition mostly above about 28%, no sharp cut-off; inactive = mostly below about 43%
Marburg entry inh: blocks Marburg virus binding to or entry into cells; Marburg virus pseudotyped entry inhibition, cell reporter; Potency, µM (series often up to 37.8 µM), usual class: inhibitors; 300,000 tested, 1.8% active; AID 540276; calls by dose curve; tested in HEK293 cells
LASV entry inh: Lassa virus entry inhibition. Potency, µM (highest dose often 37.9 µM), usual class: inhibitors. Lassa virus pseudotype entry inhibition, cell reporter. 300,000 tested, 1.2% active; calls by dose curve; tested in HEK293 cells; note: nearly all actives have a fitted effect of over 50% in size
Numbers stand for hits. Unless noted, calls come from the whole dose curve; as a rule, active = well fitted inhibition curve with a large enough effect; inconclusive = small, poorly fitted or top-dose-only effect, or another doubt; inactive = no such curve, though single readings can be large or run the other way.

Screening CCN1CCN(CCOc2cccc(Oc3ccccc3)c2)CC1 returned Pf growth 96h inactive, Cycloheximide cs inactive, Pf growth 48h inactive and Shiga inhibitor inactive.
For CCC(C)[C@H](NC(=O)Nc1cccc(Cl)c1)C(=O)O (some centres not stated) the results were Pf growth 96h inconclusive, Cycloheximide cs inactive, Shiga inhibitor inactive, Marburg entry inh inactive and LASV entry inh inactive.
For O=C(Nc1ccccc1F)NC1CC1 the results were Pf growth 96h inactive, Cycloheximide cs inactive, Pf growth 48h inactive, Shiga inhibitor 52, Marburg entry inh inactive and LASV entry inh inactive.
Cc1cccc(N(CC(=O)N2CCCCCC2)S(C)(=O)=O)c1 was read as Pf growth 96h inconclusive, Cycloheximide cs inactive, Pf growth 48h inactive and Shiga inhibitor inactive.
For COc1ccc(CCNC(=O)c2c(O)nc3ccccn3c2=O)cc1OC the results were Marburg entry inh inactive.
`COc1cc(NC(=O)c2cc(-c3ccco3)on2)cc(OC)c1OC` gave Pf growth 96h inconclusive, Cycloheximide cs inactive, Pf growth 48h inactive, Shiga inhibitor inactive, Marburg entry inh inconclusive and LASV entry inh inactive.
Screening COc1ccccc1CNC(=O)Cn1cnc2ccccc2c1=O returned Pf growth 96h inactive, Cycloheximide cs inactive, Pf growth 48h inactive, Shiga inhibitor inactive, Marburg entry inh inconclusive and LASV entry inh inactive.
For CC(=C/c1ccccc1)/C=N/Nc1nc(N2CCCCC2)nc(N2CCCCC2)n1 the results were Pf growth 96h inconclusive, Cycloheximide cs inactive, Pf growth 48h inactive, Shiga inhibitor inactive, Marburg entry inh inactive and LASV entry inh inactive.
Screening O=C(Cc1cccs1)Nc1ccccc1 returned Pf growth 96h inconclusive, Cycloheximide cs inactive, Pf growth 48h inactive and Shiga inhibitor inactive.
CCOC(=O)C1(CCc2ccccc2)CCN(C(=O)CCc2cnn(C)c2)CC1 was read as Pf growth 96h inconclusive, Cycloheximide cs inactive, Pf growth 48h inactive, Shiga inhibitor inactive, Marburg entry inh inactive and LASV entry inh inactive.
CCOC(=O)N1CCC(N(CCN(C)C)C(=S)Nc2ccc(F)c(Cl)c2)CC1 was read as Pf growth 96h inactive, Cycloheximide cs inactive, Pf growth 48h inactive, Shiga inhibitor inactive, Marburg entry inh inactive and LASV entry inh inactive.
C/C(=N\NC(=O)c1ccccc1O)c1c(O)n(Cc2ccccc2)c(=O)[nH]c1=O was read as Pf growth 96h inactive, Cycloheximide cs 25, Pf growth 48h inactive and Shiga inhibitor inactive.
`O=C(Nc1ccccc1N1CCCCC1)C1CCN(S(=O)(=O)c2ccccc2C(F)(F)F)CC1` gave Pf growth 96h inconclusive, Pf growth 48h 9.3µM, Marburg entry inh inconclusive and LASV entry inh inconclusive.
For CC(C)c1cccc(C2=CC(=O)C[C@H](c3ccc(F)cc3)C2)c1 the results were Pf growth 96h 2.33µM and Pf growth 48h 1.65µM.
For c1ccc(Oc2cc(-c3ccccc3)nc(-c3ccccc3)n2)cc1 the results were Pf growth 96h inconclusive, Cycloheximide cs inactive, Pf growth 48h inactive, Shiga inhibitor inactive, Marburg entry inh inactive and LASV entry inh inactive.
`COc1ccc(N2CCN(CCNC(=O)c3c(C)cc(=O)oc3C)CC2)cc1` gave Pf growth 96h inconclusive, Cycloheximide cs inactive, Pf growth 48h 11.7µM, Shiga inhibitor inactive, Marburg entry inh inactive and LASV entry inh inactive.
Screening Cc1cccc(NC(=O)C2CCCN(c3nc(C)cc(C)n3)C2)c1 (configuration not stated) returned Pf growth 96h inactive, Cycloheximide cs inactive, Pf growth 48h inactive, Shiga inhibitor inactive, Marburg entry inh inactive and LASV entry inh inactive.
COC(=O)C1=C(C)NC(=O)NC1c1ccccc1Cl (configuration not stated) was read as Pf growth 96h inactive, Cycloheximide cs inactive, Pf growth 48h inactive and Shiga inhibitor inactive.
CC(C)c1ccc2nc(SCC(=O)NCC3CCCO3)c(C#N)cc2c1 (configuration not stated) was read as Pf growth 96h inactive, Cycloheximide cs inactive, Pf growth 48h inactive, Shiga inhibitor 71, Marburg entry inh inactive and LASV entry inh inactive.
C=CCN=C1S/C(=C\c2ccc(N(C)C)cc2)C(=O)N1CC=C was read as Pf growth 96h inactive, Cycloheximide cs 45, Pf growth 48h inactive, Shiga inhibitor 59, Marburg entry inh inconclusive and LASV entry inh inactive.
`NS(=O)(=O)c1cccc(NC(=O)c2cc3ccccc3o2)c1` gave Pf growth 96h inactive, Cycloheximide cs 25, Pf growth 48h inactive, Shiga inhibitor 56, Marburg entry inh inconclusive and LASV entry inh inactive.
`Cc1ccc(S(=O)(=O)Nc2c(C)[nH]c(=O)[nH]c2=O)cc1C` gave Pf growth 96h 2.6µM, Cycloheximide cs inactive, Pf growth 48h inactive, Shiga inhibitor inactive, Marburg entry inh inconclusive and LASV entry inh inactive.
For CC1(C)CC(=O)c2cc(C(=O)N3CCN(CCO)CC3)c(=O)n(-c3ccc(Cl)cc3)c2C1 the results were Pf growth 96h inconclusive, Cycloheximide cs inactive, Pf growth 48h inactive, Shiga inhibitor inactive, Marburg entry inh inactive and LASV entry inh inactive.
Screening COc1ccc(NC(=O)CCc2nc3cccnc3n2-c2ccccc2)c(OC)c1 returned Marburg entry inh inactive and LASV entry inh inactive.
Screening COC(=O)CCCC1=CC2=CC(=O)C(C)(OC(=O)c3cccs3)C(=O)C2=CN1Cc1ccccc1 (configuration not stated) returned Pf growth 96h inconclusive, Cycloheximide cs inactive, Pf growth 48h 13µM and Shiga inhibitor inactive.
`CCCCCCOc1ccc(CN2CCN(CCO)CC2)cc1` gave Cycloheximide cs 38, Pf growth 48h inactive, Shiga inhibitor 61, Marburg entry inh inconclusive and LASV entry inh inconclusive.
Screening O=C(N/N=C/c1ccncc1)c1cc2ccccc2cc1O returned Pf growth 96h inconclusive, Cycloheximide cs 32, Pf growth 48h inactive and Shiga inhibitor 31.
Screening Cc1nnc(NC(=O)C2CCCO2)s1 (configuration not stated) returned Cycloheximide cs inactive, Pf growth 48h inactive, Shiga inhibitor inactive, Marburg entry inh inactive and LASV entry inh inactive.
For Cc1ccc(C(=O)Nc2ccc(F)cc2)o1 the results were Pf growth 96h inactive, Cycloheximide cs inactive, Pf growth 48h inactive, Shiga inhibitor 32.3, Marburg entry inh inactive and LASV entry inh inconclusive.
For CC(C)(C)c1csc(NC(=O)C2COc3ccccc3O2)n1 (configuration not stated) the results were Pf growth 96h inactive, Cycloheximide cs 42, Pf growth 48h inactive, Shiga inhibitor 87, Marburg entry inh inconclusive and LASV entry inh inconclusive.
Cc1cc(C)c(C#N)c(SCc2ccccc2)n1 was read as Pf growth 96h inactive, Cycloheximide cs inactive, Pf growth 48h inconclusive, Shiga inhibitor inactive, Marburg entry inh inactive and LASV entry inh inactive.
`COc1ccc(N(CC(=O)Nc2ccccc2C(=O)NCCc2ccccc2)S(C)(=O)=O)cc1OC` gave Cycloheximide cs inactive, Pf growth 48h inconclusive, Shiga inhibitor inactive, Marburg entry inh inactive and LASV entry inh inactive.
N#C/C(=C\c1ccccc1[N+](=O)[O-])C(=O)NC1CCCCC1 was read as Pf growth 96h inconclusive, Cycloheximide cs inactive, Pf growth 48h inconclusive, Shiga inhibitor inactive, Marburg entry inh inconclusive and LASV entry inh inconclusive.

Compound activity (PubChem)
